The results in this text go back to ChEMBL document CHEMBL4513146, “CO-ADD screening of Karazin Kharkiv National University (Ukraine) compounds”.

Measured potencies and affinities stand elsewhere.

The test system of one experiment is Staphylococcus aureus. Particulars: Concentration 32 ug.mL-1;; ASSAY_TEST Inhibition of Bacterial Growth; detection method Absorption (OD600); MEDIA CAMHB; plate type 384well; NBS; CORNING #3640; time 18 hr.
The Inhibition is the relative decrease from the control value, in per cent. For the molecule `O=C(Cn1nc2n(CCc3ccccc3)c(=O)c3ccccc3n2c1=O)Nc1ccc2c(c1)OCO2`, the Inhibition was -2.08%.
Turning to `COc1cccc(NC(=O)Cn2nc3c(N4CCCC4)nccn3c2=O)c1`, the Inhibition was -2.28%.
On the same count and under the same terms, for `COc1ccccc1NC(=O)Cn1nc2c(Oc3ccc(Cl)cc3)nccn2c1=O` the value was 6.15%; for `CCc1nnc2c(SCC(=O)Nc3ccccc3Br)nc3ccccc3n12`, 10.46%.
In the case of `O=C(CSc1nnc2c(=O)n(-c3ccc(F)c(F)c3)ccn12)c1cccc(Cl)c1`, the Inhibition stood at 13.4%.
In the case of `O=c1n(Cc2ccc(Cl)cc2)nc2ccc(-c3ccccc3)nn12`, the Inhibition is 3.14%.
On to `COc1ccc(N(Cc2cc(F)cc(F)c2)S(=O)(=O)c2ccc3nnc(C)n3c2)cc1`, for which the Inhibition was 12.66%.
In the case of `O=C(Cn1nc2c(Oc3ccccc3)nccn2c1=O)Nc1ccccc1C(F)(F)F`, the Inhibition was determined as 2.85%.
As for `Cc1ccc(Nc2cc(C)n3c(=O)n(Cc4cc(=O)n5ccccc5n4)nc3n2)cc1F`, the Inhibition is given as 9.94%.
For `CC(C)c1nnc2c(SCC(=O)Nc3ccccc3C(F)(F)F)nc3ccccc3n12`, the Inhibition is listed as 6.66%.

In another experiment the test system is Escherichia coli. The note with it: Concentration 32 ug.mL-1;; ASSAY_TEST Inhibition of Bacterial Growth; detection method Absorption (OD600); MEDIA CAMHB; plate type 384well; NBS; CORNING #3640; time 18 hr.
In the case of `O=S(=O)(c1cccn2cnnc12)N(Cc1cccc(F)c1)c1cccc(Cl)c1`, the Inhibition is -7.43%.
For `COc1cccc(CN(c2cccc(C)c2)S(=O)(=O)c2ccc3nnc(C)n3c2)c1`, the Inhibition is listed as -6.19%.
As to `COc1ccccc1N1CCN(C(=O)CSc2nnc3c(=O)n(-c4ccccc4)ccn23)CC1`, the Inhibition was -6.8%.
In the case of `Cc1nnc2c(=O)n(CC(=O)Nc3ccc(Cl)cc3)c3ccccc3n12`, the Inhibition is reported as 2.85%.
For the molecule `Cc1ccc(Oc2nccn3c(=O)n(CC(=O)NCc4cccs4)nc23)cc1`, the Inhibition was 1.37%.
As to `CC(C)c1nnc2c(SCC(=O)Nc3ccccc3F)nc3ccccc3n12`, the Inhibition is -2.22%.
Turning to `COc1ccc(NC(=O)Cn2nc3ccc(-c4ccc(Cl)cc4)nn3c2=O)cc1`, the Inhibition is on record as -4.11%.
`O=c1c2nnc(-c3ccc([N+](=O)[O-])cc3)n2ccn1-c1ccc(F)c(F)c1`: the Inhibition is -1.2%.
As to `CCc1ccc(N(Cc2cccc(C)c2)S(=O)(=O)c2cccn3c(C)nnc23)cc1`, the Inhibition came out at 0.34%.
Turning to `CCCCn1c(=O)c2sccc2n2c(=O)n(CC(=O)N(C)c3ccccc3)nc12`, the Inhibition is listed as -12.98%.
In the case of `COc1ccc(-c2cc3c4nnc(CCC(=O)NCc5ccccc5Cl)n4ccn3n2)cc1`, the Inhibition is -2.58%.
Same read-out and setting: for `O=C(CSc1nnc2n(CC3CCCO3)c(=O)c3sccc3n12)Nc1ccc(F)cc1Cl` (stereo not given) the value was -12.15%; for `CCC(Sc1nnc2c(=O)n(-c3cccc(OC)c3)ccn12)C(=O)Nc1cc(F)ccc1F` (stereo not given), -7.17%.
The same measure, in the same setting: the value for `COc1ccccc1-n1ccn2c(SCc3ccccc3Cl)nnc2c1=O` was -4.4%; that for `O=C(NCc1ccccc1)c1ccc2nn(CC(=O)N3CCN(c4ccccc4)CC3)c(=O)n2c1` was -4.36%.
As to `CSc1cccc(NC(=O)Cn2nc3c(SCc4ccc(Cl)cc4)nccn3c2=O)c1`, the Inhibition was -9.35%.
With `O=C(Cn1nc2c(Oc3ccccc3)nccn2c1=O)Nc1ccc(F)cc1F`, the Inhibition is on record as -8.04%.
Consider `COc1ccc(NC(=O)Cn2nc3c(Oc4ccccc4)nccn3c2=O)cc1`, for which the Inhibition is -1.88%.
Turning to `Cc1ccc(NC(=O)Cn2nc3ccc(SC(C)C)nn3c2=O)c(C)c1`, the Inhibition is given as 4.56%.
Regarding `COc1ccc(-c2cc3c4nn(CC(=O)Nc5c(C)cc(C)cc5C)c(=O)n4ccn3n2)cc1`, the Inhibition turned out to be 4.81%.
The same measure, in the same setting: for `O=c1n(Cc2nc(-c3ccc(F)cc3)no2)nc2ccc(-c3ccccc3)nn12` the value was -3.67%; for `COc1ccc(N(Cc2ccccc2F)S(=O)(=O)c2ccc3nnc(C)n3c2)cc1`, -7.31%; for `Cc1ccc(C)c(-c2cc3c4nnc(CCC(=O)NCCc5ccc(Cl)cc5)n4ccn3n2)c1`, 3.02%.
Still for that read-out and setting: the value for `Cc1ccc(Oc2nccn3c(=O)n(CC(=O)Nc4cc(F)ccc4F)nc23)cc1` was -1.03%.
Turning to `COc1ccc(NC(=O)Cn2nc3c(Sc4ccccc4)nccn3c2=O)cc1Cl`, the Inhibition is listed as -4.12%.
Turning to `Cc1cc(C)cc(Nc2nc(C)cc3nn(CC(=O)Nc4ccc(C)c(F)c4)c(=O)n23)c1`, the Inhibition was -0.61%.
As for `COc1cc(OC)c(NC(=O)Cn2nc3ccc(Sc4ccc(C)cc4)nn3c2=O)cc1Cl`, the Inhibition is given as -10.5%.
In the case of `Cc1cc(Nc2ccc(F)cc2)nc2nn(CCc3ccccc3)c(=O)n12`, the Inhibition is reported as -5.44%.
The same measure, in the same setting: the value for `C=Cc1ccc(CN(c2cccc(F)c2)S(=O)(=O)c2ccc3nnc(C)n3c2)cc1` was -8.1%.
Regarding `COC(=O)c1ccccc1NC(=O)Cn1nc2c3cc(-c4ccc(OC)cc4)nn3ccn2c1=O`, the Inhibition worked out at 4.87%.
As for `O=C(Cn1nc2n(CCc3ccccc3)c(=O)c3ccccc3n2c1=O)Nc1ccc2c(c1)OCO2`, the Inhibition is -8.34%.
On to `COc1cccc(NC(=O)Cn2nc3c(N4CCCC4)nccn3c2=O)c1`, for which the Inhibition is listed as -3.58%.
For the molecule `COc1ccccc1NC(=O)Cn1nc2c(Oc3ccc(Cl)cc3)nccn2c1=O`, the Inhibition is given as -7.74%.
Consider `CCc1nnc2c(SCC(=O)Nc3ccccc3Br)nc3ccccc3n12`, for which the Inhibition stood at 0.26%.
`O=C(CSc1nnc2c(=O)n(-c3ccc(F)c(F)c3)ccn12)c1cccc(Cl)c1`: the Inhibition is given as -3.45%.
Still for that read-out and setting: for `O=c1n(Cc2ccc(Cl)cc2)nc2ccc(-c3ccccc3)nn12` the value was -1.49%; for `COc1ccc(N(Cc2cc(F)cc(F)c2)S(=O)(=O)c2ccc3nnc(C)n3c2)cc1`, -2.53%.
As for `O=C(Cn1nc2c(Oc3ccccc3)nccn2c1=O)Nc1ccccc1C(F)(F)F`, the Inhibition is -0.6%.
In the case of `Cc1ccc(Nc2cc(C)n3c(=O)n(Cc4cc(=O)n5ccccc5n4)nc3n2)cc1F`, the Inhibition was -6.14%.
`CC(C)c1nnc2c(SCC(=O)Nc3ccccc3C(F)(F)F)nc3ccccc3n12`: the Inhibition is -3.21%.
